Hits are enriched below; roughly 7.3% of the tested compounds scored in any of these assays.
Rab9 promoter act: activates the Rab9 promoter. AID 485297. Huh7 Rab9 promoter-luciferase reporter, luminescence, 24 h. 2.8% of 320,000 active. Potency, µM (series often up to 9.22 µM), for inactives: at the highest dose activation, negative = inhibition, most hits filed as activators; note: % of control where 0% means no effect; nearly all actives have a fitted effect of over 60% in size
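Luminescence read-out: Huh7 cells stably expressing Rab9-luciferase, treated 24 h with compound at 37 °C, then lysed with luciferase reagent for 10 min at ambient before reading.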
NPC1 prom act: activates the NPC1 promoter; 2.4% of 320,000 active; Potency, µM (series often up to 9.22 µM), inactives show at the top dose activation, most hits filed as activators; AID 485313; Huh7 NPC1 promoter luciferase reporter, 24 h; note: % of control where 0% means no effect; nearly all actives have a fitted effect of over 60% in size
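Huh7 cells stably carrying NPC1 promoter–luciferase, plated in Opti-MEM with 10% FBS for 2 h, were exposed to compound in DMSO for 24 h at 37 °C; luciferase reagent was added for 10 min and luminescence read.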
SMN2 splice enh: increases expression of the SMN2 splice variant; HEK293 SMN2-luciferase splicing reporter, luminescence, 30-36 h; Potency, µM (titrated, usually from 46.1 µM), for the others: top-dose activity change, positive = activation, hits mostly activators; 2.8% of 210,000 active; AID 1458; note: % of control where 0% means no effect; nearly all actives have a fitted effect of over 55% in size
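HEK293 cells carry an SMN2 minigene-luciferase reporter in which exon 7 inclusion puts luciferase in frame. Cells were seeded at 2000 cells/well, attached for 10-12 hours, then exposed to compounds for 30-36 hours at 37C before ONE-Glo luminescence.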
KinaseGlo FLuc: counter-screen: inhibitors of Kinase-Glo firefly luciferase. Kinase-Glo luciferase, ATP luminescence, 8 min. Potency, µM (series often up to 38.3 µM), for the others: at the highest dose activity change, negative = inhibition, most hits filed as inhibitors. 0.28% of 200,000 active; note: % is set by controls: 0 for no effect and ±100 for the full control effect; nearly all actives have a fitted effect of over 60% in size
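Inhibition of Kinase-Glo luciferase light generation was assessed at 10 uM ATP in pH 7.2 imidazole buffer, with luminescence measured after eight minutes at ambient temperature.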
FLuc modulator: firefly luciferase modulation, counter-screen for miR-21 project | P08659 | purified FLuc, Km substrates, luminescence inhibition | Potency, µM (highest dose often 57.5 µM), for inactives: at the highest dose activity change, negative = inhibition, most hits filed as inhibitors | 6.9% of 360,000 active;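 note: plate controls were vehicle for no effect and reference inhibitor for full effect; nearly all actives have a fitted effect of over 55% in size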
Target sequence (P08659 whole entry, looked up): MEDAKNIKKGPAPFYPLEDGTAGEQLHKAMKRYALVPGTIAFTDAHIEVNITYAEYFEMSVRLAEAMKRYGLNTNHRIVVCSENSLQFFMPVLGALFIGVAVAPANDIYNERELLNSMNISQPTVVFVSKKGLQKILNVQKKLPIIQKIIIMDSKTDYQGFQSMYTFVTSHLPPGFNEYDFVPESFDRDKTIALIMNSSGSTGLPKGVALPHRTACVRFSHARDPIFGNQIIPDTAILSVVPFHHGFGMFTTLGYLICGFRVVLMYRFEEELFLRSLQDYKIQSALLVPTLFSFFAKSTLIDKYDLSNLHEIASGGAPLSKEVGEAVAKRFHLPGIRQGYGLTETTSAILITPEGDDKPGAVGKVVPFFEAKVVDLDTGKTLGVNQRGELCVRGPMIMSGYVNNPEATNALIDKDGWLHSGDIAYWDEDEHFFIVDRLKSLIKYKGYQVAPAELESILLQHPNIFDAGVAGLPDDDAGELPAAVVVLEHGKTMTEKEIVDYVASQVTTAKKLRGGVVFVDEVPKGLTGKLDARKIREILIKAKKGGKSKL
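Biochemical qHTS of compounds, final roughly 60 µM downward over six points, against 10 nM purified firefly luciferase using Km concentrations of substrates (10 uM D-luciferin, 10 uM ATP) in Tris acetate pH 7.5 buffer; luminescence output.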
ELG1 genotoxic: genotoxicity induction in ELG1-luciferase HEK293T cells; 1.3% of 330,000 active; Potency, µM (series often up to 46 µM), without a hit: at the top dose activity change, positive = activation, usual class: activators; HEK293T ELG1-luciferase reporter, luminescence, 16 h; AID 504466; note: % of control where 0% means no effect; nearly all actives have a fitted effect of over 60% in size
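16 hr compound incubation (37 °C, 5% CO2) of HEK293T cells carrying luciferase-tagged ELG1; luciferase then measured by ONE-Glo luminescence after 30 min at RT.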
The depositor's hits bear a star; ? = inconclusive; · = no result given; [ ] = dose if it differs, or a comment. Calls come from the whole dose curve; as a rule, active = well fitted curve in the direction sought with a large enough effect; inconclusive = small, poorly fitted or top-dose-only effect, or another doubt; inactive = no such curve, though single readings can be large; an effect the other way counts as inactive or inconclusive. Potency is the fitted concentration of half-maximal effect.

SMILES	Rab9 promoter act	NPC1 prom act	SMN2 splice enh	KinaseGlo FLuc	FLuc modulator	ELG1 genotoxic
Cn1c(N2CCOCC2)nc(-c2ccccc2)c1-c1ccccc1	9.7%	-2.1%	-11.4%	-6.7%	-0.7%	-5.0%
Cc1cc(Oc2ccccc2)nc(SCC(=O)Nc2ccc(Cl)cc2Cl)n1	7.4%	1.5%	-25.4%	-0.7%	0.0%	-2.1%
Cc1ccc(-c2cc3ccccc3nc2N)cc1	?	5.01µM*	·	·	3.01µM*	?
COc1cc(/C=N/NC(=O)c2ccc3c(c2)OCCO3)cc(Br)c1O	15.5%	1.9%	·	·	10.7µM*	13.6%
COc1ccc(-c2cc3ccc(OC)cc3cn2)cc1	0.316µM*	0.282µM*	·	·	0.19µM*	?
COc1ccc(-n2ncc3c(NC4CCCC4)ncnc32)cc1	·	·	·	·	1.35µM*	·
COc1ccccc1OCc1nc(-c2cccc([N+](=O)[O-])c2)no1	2.5%	2.8%	-3.2%	0.1%	-18.9%	-0.6%
Cc1cccc(C(=O)O/N=C2\CCCc3ccccc32)c1	20.9%	?	-14.6%	-16.0%	0.675µM*	-1.1%
COc1cc(-c2cc(=O)c3c(O)c(OC)c(OC)cc3o2)cc(OC)c1O	-10.4%	-19.0%	·	·	-17.6%	?
CCOC(=O)N1CCN(C(=O)C2CCCN(c3nc4ccc(OCC)cc4s3)C2)CC1 (stereo unspecified)	4.9%	10.8%	21.4%	1.1%	12µM*	-0.8%
COc1cccc(CN(C)C(=O)CCN(c2ccccc2)S(=O)(=O)c2ccc(C)cc2)c1OC	-6.1%	-0.2%	·	·	0.2%	-7.2%
CC1(C(=O)N/N=C/c2ccccc2)CC1(Br)Br (stereo unspecified)	2.9%	-2.1%	-0.3%	-3.4%	?	-0.1%
N#CC1CC(c2ccccc2)Nc2cc(Cl)ccc2N1 (stereo unspecified)	25.8%	14.6%	·	·	10.7µM*	14.9%
COc1ccc(C)c2sc(NC(=O)c3ccc(S(=O)(=O)N4CCCC4)cc3)nc12	·	·	·	·	-2.9%	·
NC(=O)C1CCN(CC(=O)Nc2cc(S(=O)(=O)N3CCOCC3)ccc2N2CCCC2)CC1	-1.9%	0.1%	·	·	0.5%	-2.0%
COc1ccc(OC)c(NC(=O)c2csc(Cl)c2OC)c1	-2.1%	1.9%	·	·	15.1µM*	2.8%
CC1(C)OC(C)(C)/C(=C/Nc2ccc(O)cc2)C1=O	-2.0%	4.7%	-6.3%	-3.9%	-10.8%	-0.5%
COc1ccc(CCNC(=O)C2CCCN(c3nc4c(C)cc(C)cc4s3)C2)cc1OC (stereo unspecified)	·	·	2.82µM*	·	?	·
O=C(Nc1ccc(CN2CCOCC2)cc1)c1cc2ccccn2n1	0.447µM*	0.316µM*	?	-15.7%	1.2µM*	?
CN=c1scc(-c2cccs2)n1/N=C/c1ccccc1O	-51.4%	-36.7%	-79.8%	?	0.169µM*	-10.8%
CC(C)(C)c1ccc(-n2ncc3c2CCCC3NC(=O)c2csnn2)cc1 (stereo unspecified)	-5.0%	-6.5%	·	·	-4.6%	-3.8%
CCOc1ccc(OCc2ccc(C(=O)N(CC)CC)cc2)cc1	?	?	23.9%	-0.6%	15.1µM*	5.9%
Cc1nc2c(C(=O)N3CCCCC3)cnn2c(C)c1Cc1ccccc1F	1.58µM*	1.58µM*	?	-4.5%	?	?
O=C(NC1CCCCC1)c1cc(-c2ccccc2O)on1	?	?	·	·	?	20.6µM*
Cc1ccc(-c2cc(=O)c3cc(C)ccc3[nH]2)cc1	?	?	2.24µM*	-7.8%[39.9 µM]	0.675µM*	?
SMILES	Rab9 promoter act	NPC1 prom act	SMN2 splice enh	KinaseGlo FLuc	FLuc modulator	ELG1 genotoxic
O=C(CSc1ccc(-c2ccc(Cl)cc2)nn1)N1CCCc2ccccc21	4.5%	-2.0%	-27.2%	4.0%	15.1µM*	-3.6%
Cc1ccc(NC(=O)CN(C)C(=O)c2ccc(S(=O)(=O)N(C)c3ccccc3)cc2)cc1	-6.7%	-5.5%	-1.7%	3.4%	1.1%	1.1%
Cc1nc(-c2ccc(C(=O)Nc3cc(S(N)(=O)=O)ccc3C)cc2)cs1	9.6%	12.4%	·	·	?	-8.0%
NC(=O)C1(N2CCCCC2)CCN(C(=O)CSc2nc(C(F)(F)F)cc(=O)[nH]2)CC1	-2.2%	-2.3%	5.2%	-1.4%	2.4%	-2.5%
COc1ccc2[nH]c3c(Cl)ncnc3c2c1	1.8%	-0.4%	·	·	-17.0%	4.3%
O=C1CN(C(=O)NCC(=O)N[C@H](C(=O)O)c2ccccc2)c2ccccc2N1	0.2%	2.1%	·	·	1.2%	1.3%
CC12CCC(C/C1=N\N=C1\NC(=O)/C(=C\c3ccc(Cl)cc3)S1)C2(C)C (stereo unspecified)	15.8%	7.7%	-29.6%	2.5%	6.01µM*	11.6%
CCOc1ccc(C(=O)NCC(=O)Nc2cc(C)ccn2)cc1OCC	0.6%	1.1%	·	·	?	8.0%
CCOc1cccc(C2/C(=C(/O)c3ccc4c(c3)CC(C)O4)C(=O)C(=O)N2CCN2CCOCC2)c1 (stereo unspecified)	-3.5%	-1.9%	·	·	0.7%	0.9%
COc1ccc(OCc2cc(C(=O)N3CCCC(O)C3)no2)c2ccccc12 (stereo unspecified)	?	?	·	·	12µM*	?
CCc1c(C)sc(NC(=O)c2cc(-c3ccc(OC)cc3)on2)c1C#N	·	·	-4.6%	·	-2.7%	·
CCOC(=O)c1cnc(Nc2nc3ccccc3o2)nc1CN1CCN(C)CC1	2.1%	29.3%	12.6µM*	-3.3%	-2.3%	?
COc1ccc(NC(=O)/C(C#N)=C/c2ccc(Br)o2)cc1	18.3%	9.5%	?	-1.0%	-10.9%	2.4%
O=C(CN1C(=O)S/C(=C\c2ccc(Cl)cc2)C1=O)NC1C=CS(=O)(=O)C1 (stereo unspecified)	-0.4%	-3.9%	·	·	1.9%	-0.5%
CCOc1ccc2nc(N3CCC(C(=O)NC4CCCCC4)CC3)sc2c1	15.1%	24.0%	·	·	?	3.9%
O=C(CCc1ccccc1)NCC(c1ccco1)N1CCc2ccccc21 (stereo unspecified)	-5.7%	-17.5%	·	·	-1.2%	0.3%
Cc1cc(C(=O)CSc2nnnn2C)c(C)n1-c1cccc(F)c1	1.26µM*	3.98µM*	12.6µM*	-2.2%	7.57µM*	?
O=C(NC1CCCCC1)C(c1ccco1)N(C(=O)c1csnn1)c1ccc(Cl)cc1 (stereo unspecified)	-2.7%	-1.5%	·	·	-0.6%	-0.5%
O=C(Nc1ccc(-c2nc3ccccc3[nH]2)cc1)c1ccc2c(c1)OCO2	?	3.6%	9.4%	1.9%	·	10.5%
Cc1cccc(Nc2nc(-c3c(C)nc4ccccn34)cs2)c1	-20.5%	-23.7%	-38.1%	-4.7%	?	-15.1%
O=C(CSc1nncs1)Nc1ccc2c(c1)OCCO2	?	?	18.2%	0.2%	?	14.6µM*
CN(C)c1ccc(NC(=O)C(=O)C2C(=O)Nc3ccccc32)cc1 (stereo unspecified)	20.6%	24.5%	·	·	10.7µM*	?
O=c1cnnc(N/N=C/c2ccccn2)[nH]1	-18.8%	-14.4%	·	·	-0.1%	13.0%
Cc1ccc2nc(-c3ccc(NC(=S)NC(=O)CC(C)C)cc3)sc2c1	1.12µM*	0.562µM*	31.3%	12.7%	23.9µM*	9.2µM*
